Reference: PubChem BioAssay (EPA / NIEHS)
Where “and” joins values, the source holds several entries; their conditions need not be identical. Equal values may be shown once. Records with an inconclusive call do not appear. Calls of active or inactive are those of the source. The calls were made as follows, unless noted: active = hit-call score of the fitted dose curve at least 0.9, where 1 is the maximum; inconclusive = response in the unintended direction; inactive = score below 0.9. *1 amine or outer side, *2 acyl side, *3 side chain or, on linkers, in order; H or OH if unused. Where a SMILES comes first, the peptide text is derived from it. Bridges are numbered along the chain shown (N, C = ends). Roman numbers before positions name the chains, in order. [ ]: non-standard residue; d: D form. Actinocin(9to1) = Cc1c2oc3c(C)ccc(C(=O)[*:1])c3nc-2c(C(=O)[*:2])c(N)c1=O; NMeV = CN[C@H](C(=O)O)C(C)C; Sar = CNCC(=O)O

How the values were obtained:
[1] = biological target: Cellular tumor antigen p53 (Homo sapiens) (UniProt P04637); experiment: TOX21_p53_BLA_p2_ratio: Tox21 HCT-116 p53 Agonism Beta-lactamase Assay, Ratio, Phase 2 (AID 2283592)
Method in brief: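 Cleaved-to-uncleaved substrate ratio (460 vs 530 nm) measured in HCT116 cells with an inducible beta-lactamase reporter linked to p53 activity. Compounds incubated 16 h at 37C before 2 h room-temperature CCF4-AM loading.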

[2] = TOX21_p53_BLA_p3_viability: Viability Assessment in the Tox21 HCT-116 p53 Agonism Beta-lactamase Assay, Phase 3 (AID 2283593);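 also: cells exposed to compound for 16 h before reading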
Method in brief: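 HCT-116 cells (4000/well) rested 5 h at 37C, then got DMSO compounds by pin tool (217-fold dilution) for 16 h at 37C, 5% CO2. After the bla read, CellTiter-Glo was added and luminescence read at 30 min, room temperature.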

[3] = biological target: Cellular tumor antigen p53 (Homo sapiens) (UniProt P04637); experiment: TOX21_p53_BLA_p3_ratio: Tox21 HCT-116 p53 Agonism Beta-lactamase Assay, Ratio, Phase 3 (AID 2283596)
Method in brief: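 Cells were seeded at 4000/well, rested 5 h at 37C, then dosed with DMSO compound solutions (217-fold dilution) for 16 h. CCF4-AM substrate was loaded for 2 h at room temperature, and the 460/530 nm emission ratio was fitted for gain of signal versus DMSO.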

[4] = TOX21_p53_BLA_p4_viability: Viability Assessment in the Tox21 HCT-116 p53 Agonism Beta-lactamase Assay, Phase 4 (AID 2283597);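 also: hits lower the luminescence signal meaning cytotoxicity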
Method in brief: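 Viability is taken as cellular ATP: after 16 h compound exposure of HCT116 cells and a 2 h room-temperature CCF4-AM substrate step, CellTiter-Glo reagent is added and luminescence is measured 30 min later.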

[5] = biological target: Cellular tumor antigen p53 (Homo sapiens) (UniProt P04637); experiment: TOX21_p53_BLA_p5_ratio: Tox21 HCT-116 p53 Agonism Beta-lactamase Assay, Ratio, Phase 5 (AID 2283599)
Method in brief: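 HCT-116 cells carrying a p53-inducible beta-lactamase reporter were seeded at 4000 cells/well and dosed after 5 h with compound in DMSO (217-fold dilution). After 16 h at 37C, CCF4-AM substrate was added for 2 h, and the 460/530 nm emission ratio was scored as gain-of-signal versus DMSO.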

[6] = biological target: Cellular tumor antigen p53 (Homo sapiens) (UniProt P04637); experiment: TOX21_p53_BLA_p4_ratio: Tox21 HCT-116 p53 Agonism Beta-lactamase Assay, Ratio, Phase 4 (AID 2283601)
Method in brief: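 HCT116 cells carrying an inducible beta-lactamase reporter were plated at 4000 cells/well, rested 5 h, then exposed to compounds in DMSO (217-fold dilution) for 16 h at 37C. CCF4-AM substrate was loaded 2 h at room temperature; 460/530 nm emission ratio scored gain-of-signal versus DMSO.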

[7] = system: Brachyury (BRA) Protein Expression, Deisenroth Lab, TBXT (gene 6862); experiment: CCTE_Deisenroth_DEVTOX-GLR_legacy_Bra: (Legacy) CCTE's DevTox GLR-Endo Assay Evaluation of Brachyury (BRA) Protein Expression, Deisenroth Lab (AID 2284329; active = hit-call score of the fitted dose curve at least 0.9, where 1 is the maximum; inactive = score below 0.9)
Method in brief: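 High-content imaging of fixed RUES2-GLR cells after a 48-hour differentiation with two compound exposures yields percent cells whose Bra signal exceeds pluripotent control median by 5x BMAD; values are baseline-corrected to DMSO.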

[8] = CCTE_Deisenroth_DEVTOX-GLR_legacy_CellCount: (Legacy) Viability Assessment in CCTE's DevTox GLR-Endo Assay, Deisenroth Lab (AID 2284331; active = hit-call score of the fitted dose curve at least 0.9, where 1 is the maximum; inactive = score below 0.9); settings: actives raise or lower the signal
Method in brief: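 Viability is taken from imaged nuclei counts in fixed RUES2-GLR cultures after 48 h of differentiation under two 24 h-spaced chemical exposures, 10 concentrations from 1 nM to 200 uM, gain or loss versus DMSO baseline.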

[9] = system: SRY-box transcription factor 2 (SOX2) Protein Expression, Deisenroth Lab, SOX2 (gene 6657); experiment: CCTE_Deisenroth_DEVTOX-GLR_legacy_Sox2: (Legacy) CCTE's DevTox GLR-Endo Assay Evaluation of SRY-box transcription factor 2 (SOX2) Protein Expression, Deisenroth Lab (AID 2284346; active = hit-call score of the fitted dose curve at least 0.9, where 1 is the maximum; inactive = score below 0.9)
Method in brief: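 Two exposures, 24 h apart, during 48 h defined-media differentiation of seeded RUES2-GLR cells; nuclei-stained cells imaged. Sox2 positivity called at 5x BMAD above endoderm control median, DMSO median subtracted.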

[10] = system: SRY-box transcription factor 2 (SOX2) Protein Expression, Deisenroth Lab, SOX2 (gene 6657); experiment: CCTE_Deisenroth_DEVTOX-GLR_Endo_SOX2: CCTE's DevTox GLR-Endo Assay Evaluation of SRY-box transcription factor 2 (SOX2) Protein Expression, Deisenroth Lab (AID 2284412)
Method in brief: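 Endpoint is percent SOX2-positive cells (SOX2+ count/total cells) minus 0.2% DMSO control, from high-content imaging of fixed, nuclear-stained RUES2-GLR cells. Dosing twice at 24 h intervals over 48 h differentiation, 1 nM–200 uM in 10 points.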

[11] = system: SRY-box transcription factor 17 (SOX17) Protein Expression, Deisenroth Lab, SOX17 (gene 64321); experiment: CCTE_Deisenroth_DEVTOX-GLR_Endo_SOX17: CCTE's DevTox GLR-Endo Assay Evaluation of SRY-box transcription factor 17 (SOX17) Protein Expression, Deisenroth Lab (AID 2284413; active = hit-call score of the fitted dose curve at least 0.9, where 1 is the maximum; inactive = score below 0.9)
Method in brief: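 Fluorescent microscopy of a SOX17 reporter in RUES2-GLR pluripotent cells scored endoderm differentiation after 48 h and two 24-h-spaced exposures. Values are percent change in SOX17+ population against 0.2% DMSO, n=4 experimental replicates.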

[12] = system: Brachyury (BRA) Protein Expression, TBXT (gene 6862); experiment: CCTE_Deisenroth_DEVTOX-GLR_Endo_BRA: CCTE's DevTox GLR-Endo Assay Evaluation of Brachyury (BRA) Protein Expression, Deisenroth Lab (AID 2284417; active = hit-call score of the fitted dose curve at least 0.9, where 1 is the maximum; inactive = score below 0.9)
Method in brief: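 Read-out: BRA+ cell count divided by total cell count by high-content imaging (5 fields per well), expressed relative to 0.2% DMSO solvent control. RUES2-GLR cells dosed twice over a 48 h differentiation; concentrations 1 nM - 200 uM.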

[13] = TOX21_p53_BLA_p5_viability: Viability Assessment in the Tox21 HCT-116 p53 Agonism Beta-lactamase Assay, Phase 5 (AID 2283600)
Method in brief: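 Viability is taken from cellular ATP content, measured by luciferase luminescence in the same wells after the beta-lactamase ratio read. Cells are seeded at 4000 per well and exposed to DMSO-dissolved compounds, diluted 217-fold, for 16 h.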

Measured: AC50

Sequence of Cellular tumor antigen p53 (Homo sapiens) (P04637 whole entry, looked up): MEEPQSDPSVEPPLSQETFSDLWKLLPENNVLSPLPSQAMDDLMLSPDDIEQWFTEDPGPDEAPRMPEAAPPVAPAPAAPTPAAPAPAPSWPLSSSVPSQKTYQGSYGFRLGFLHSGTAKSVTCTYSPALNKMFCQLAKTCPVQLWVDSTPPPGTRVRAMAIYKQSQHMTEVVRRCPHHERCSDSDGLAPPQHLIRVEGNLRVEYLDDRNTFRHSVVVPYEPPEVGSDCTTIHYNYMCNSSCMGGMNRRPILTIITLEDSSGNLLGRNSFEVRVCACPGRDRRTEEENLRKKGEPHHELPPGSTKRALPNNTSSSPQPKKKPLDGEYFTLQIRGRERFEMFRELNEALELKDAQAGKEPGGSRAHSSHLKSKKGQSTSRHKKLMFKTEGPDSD

Cc1c2oc3c(C)ccc(C(=O)N[C@@H]4C(=O)N[C@H](C(C)C)C(=O)N5CCC[C@H]5C(=O)N(C)CC(=O)N(C)[C@@H](C(C)C)C(=O)O[C@@H]4C)c3nc-2c(C(=O)N[C@@H]2C(=O)N[C@H](C(C)C)C(=O)N3CCC[C@H]3C(=O)N(C)CC(=O)N(C)[C@@H](C(C)C)C(=O)O[C@@H]2C)c(N)c1=O (I: T[dV]P[Sar][NMeV] / II: T[dV]P[Sar][NMeV]; ester I:1-I:C, II:1-II:C; linker I:N-II:N via Actinocin(9to1))
inactive: [4]
active: [1] 0.163 nM and 3.91 nM | [2] 40600 nM | [3] 0.165 nM and 4.24 nM | [5] 0.0328 nM and 7.71 nM | [6] 0.262 nM and 3.61 nM | [7] 1.54 nM | [8] 0.297 nM | [9] 2.31 nM | [10] 1.62 nM | [11] 0.0442 nM | [12] 1.08 nM

O=S1(=O)c2cccc3cccc(c23)N1CCCN1CCN(c2ccc(F)cc2)CC1
active: [4] 41200 nM
inactive: [1] | [2] | [3] | [5] | [6]

CCN(C=O)CC
inactive: [1] | [2] | [3] | [4] | [13]

CC(C)(O)CCCC1=CCC(C=O)CC1 (stereo not given)
inactive: [1] | [2] | [3] | [4] | [13]

CN1[C@@H]2CC[C@H]1CC(OC(c1ccccc1)c1ccccc1)C2 (stereo not given in full)
inactive: [1] | [2] | [3] | [4] | [13] | [6]

COc1cc(NS(=O)(=O)c2ccc(N)cc2)nc(C)n1
inactive: [1] | [2] | [3] | [4] | [13]

Cc1cccc2c1cc1ccc3cccc4ccc2c1c34
active: [1] 801 nM | [3] 2.77 µM | [5] 2.33 µM | [6] 440 nM
inactive: [2] | [4]
